This is a sample that favours compounds with a hit; in the whole collection about 10% have one here.
SW480 rerep: DNA re-replication induction in SW480 cells | Potency, µM (titrated, usually from 46.1 µM), without a hit: top-dose re-replication activation, hits mostly activators | 1.8% of 340,000 active | AID 624297 | SW480 DNA re-replication, Hoechst DNA content imaging, 48 h; further: % of control where 0% means no effect; nearly all actives have a fitted effect of over 55% in size
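First, 250 cells per well were seeded. Next, compound or vehicle (23 nL) was pinned in, plates sat 48 hr at 37 C. Finally Hoechst was added for 40 min before fluorescence scanning.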
MCF10A rereplic: inducers of DNA re-replication in MCF 10A breast cells; MCF 10A DNA re-replication, Hoechst nuclear intensity, 48 h; Potency, µM (highest dose often 46.1 µM), inactives show top-dose activity, positive = re-replication, actives largely listed as activators; 2.9% of 350,000 active; AID 624296; further: % of control where 0% means no effect; nearly all actives have a fitted effect of over 50% in size
ELG1 repair inh: ELG1-dependent DNA repair inhibition | 2.3% of 330,000 active | AID 504467 | Potency, µM (highest dose often 46.1 µM), without a hit: at the top dose activity change, negative = inhibition, actives largely listed as inhibitors | HEK293T ELG1-luciferase reporter, luminescence, 16 h; DNA damage induced by 5-fluorouridine; further: on the % scale 0 is the no-effect control and ±100 the full control effect; nearly all actives have a fitted effect of over 55% in size
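Overnight (16 hr) co-exposure of 2,000 cells/well to 5-fluorouridine and compound at 37 °C preceded detection. Luciferase was quantified via ONE-Glo luminescence; loss of signal denotes inhibition.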
RORgamma inh: ROR gamma (mouse) transcription inhibition. Drosophila S2 Gal4-RORgamma UAS-luciferase reporter, 20 h. Potency, µM (top dose mostly 53.6 µM), for inactives: top-dose activity change, negative = inhibition, most hits filed as inhibitors. AID 2551. 5.4% of 310,000 active. P51450; further: on the % scale 0 is the no-effect control and ±100 the full control effect; nearly all actives have a fitted effect of over 60% in size
Target sequence (P51450 whole entry, looked up, the tested form may be a part): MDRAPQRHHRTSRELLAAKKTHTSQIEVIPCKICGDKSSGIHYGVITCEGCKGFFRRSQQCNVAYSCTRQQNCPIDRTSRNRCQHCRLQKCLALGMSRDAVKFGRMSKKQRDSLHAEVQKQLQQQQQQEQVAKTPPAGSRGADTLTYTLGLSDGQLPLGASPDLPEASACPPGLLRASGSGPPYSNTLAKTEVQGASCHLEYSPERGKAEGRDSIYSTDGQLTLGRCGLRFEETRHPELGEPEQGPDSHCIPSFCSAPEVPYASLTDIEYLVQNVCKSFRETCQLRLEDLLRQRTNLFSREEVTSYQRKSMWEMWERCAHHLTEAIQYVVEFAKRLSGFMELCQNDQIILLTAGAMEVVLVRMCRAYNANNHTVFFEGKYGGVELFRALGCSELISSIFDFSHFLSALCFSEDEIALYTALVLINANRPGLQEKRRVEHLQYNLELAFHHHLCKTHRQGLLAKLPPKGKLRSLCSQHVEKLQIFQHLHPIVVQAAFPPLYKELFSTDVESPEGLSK
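Compounds are pin-transferred onto Drosophila Schneider cells expressing a copper-inducible Gal4–ROR gamma transactivation domain fusion. After 1 hr, copper sulfate is added to 700 uM final; luciferase is read 20 hr later.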
VP16 counter: inhibits Gal4-VP16 luciferase reporter, ROR gamma counter-screen; 3.5% of 310,000 active; Potency, µM (highest dose often 53.6 µM), for the others: top-dose activity, negative = inhibition, most hits filed as inhibitors; Drosophila S2 Gal4-VP16 UAS-luciferase, luminescence, 20 h; AID 2546;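 further: Gal4-VP16 expression switched on by copper sulfate through the metallothionein promoter; on the % scale 0 is the no-effect control and ±100 the full control effect; nearly all actives have a fitted effect of over 50% in size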
* = called active by the depositor; ? = inconclusive; nt = no result shown; ! = repeats disagree; [ ] = dose if it differs, or a comment. The call rests on the fitted dose curve; in most records, active means well fitted curve in the direction sought with a large enough effect; inconclusive means small, poorly fitted or top-dose-only effect, or another doubt; inactive means no such curve, though single readings can be large; an effect the other way counts as inactive or inconclusive. Potency means the concentration at half of the fitted maximal effect.

SMILES	SW480 rerep	MCF10A rereplic	ELG1 repair inh	RORgamma inh	VP16 counter
COC(=O)c1ccc(CN2C(=O)C3CCCCC3C2=O)o1 (centres undefined)	-19%	4%	?	2.8µM*	4.5µM*
CC(C)c1ccccc1OCC(O)CN1CCN(S(=O)(=O)c2ccc([N+](=O)[O-])cc2)CC1 (centres undefined)	27%	8%	?	42%	-17%
O=[N+]([O-])c1ccc(Sc2nccn2Cc2ccccc2)c([N+](=O)[O-])c1	?	21µM*	-7%	?	?
CC(=O)Nc1cccc(NC(=O)c2ccc(C(=O)Nc3cccc(NC(C)=O)c3)nc2)c1	-19%	2%	?	-7%	-15%
CCc1nnc(NC(=O)c2ccc(-c3ccccc3Cl)o2)s1	-16%	-1%	?	2%	19%
COc1ccc(S(=O)(=O)NNC(=O)C23CC4CC(CC(C4)C2)C3)cc1[N+](=O)[O-]	7%	-1%	7%	nt	nt
C=CCn1ccc(O)c(Cc2ccc(Cl)cc2)c1=O	0%	0%	-8%	28%	3%
Cn1c(SCC(=O)N2CCN(c3ccccc3)CC2)nnc1-c1ccncc1	-3%	1%	-2%	15%	-3%
O=C(Nc1ccc(C2=NCCN2)cc1)c1ccc(Cl)c(C(=O)Nc2ccc(C3=NCCN3)cc2)c1	nt	nt	6%	2%	8%
Cc1ccccc1NC(=S)Nc1cccc2cnccc12	0%	1%	?	10µM*	-11%
COc1cccc(NC(=O)c2cc(-c3ccc(OC)cc3OC)nc3ccccc23)c1	4%	-5%	nt	nt	nt
CC(C)c1ccc2[nH]c(O)c(N=NC(=O)c3cccc(S(=O)(=O)Nc4ccccc4Cl)c3)c2c1	-3%	15µM*	0%	16%	-12%
CN1CCN(c2ccc(-c3cccc(NC(=O)COc4ccccc4)c3)nn2)CC1	-8%	?	?	nt	nt
Cc1ccc(Nc2ncnc(Cl)c2N)cc1	-7%	-2%	nt	nt	nt
COc1ccc(Cc2nc3ccc(C(=O)N4C[C@@H](C)O[C@@H](C)C4)cc3o2)cc1OC	1%	-3%	?	?	?
CC(NC(=O)C1CCN(C(=O)Nc2ccccc2)CC1)c1ccc(Cl)cc1 (centres undefined)	-1%	5%	-7%	nt	nt
Cc1ccc(Nc2c(-c3ccc(N4CCOCC4)cc3)nc3ncccn23)c(C)c1	-2%	-2%	12µM*	?	-9%
CCN(CC)C(=O)c1[nH]cnc1C(=O)Nc1ccc(OC)cc1	1.8µM*	-20%	9%	?	-24%
Cc1onc(-c2c(F)cccc2Cl)c1C(=O)NC(=S)NCc1cccnc1	-6%	-1%	-5%	16µM*	?
N/C(=N/O)c1nc(N2CCCC2)nc(N(c2ccccc2)c2ccccc2)n1	?	?	-26%	8.9µM*	15%[0.365 µM]
Cc1ccc(C(=O)CCS(=O)(=O)c2ccc(Br)cc2)cc1	?	?	4%	-143%	?
CCn1c(=O)c([N+](=O)[O-])c(N2CCSCC2)c2ccccc21	-3%	?	6.5µM*	8%	?
Cc1noc(C)c1CSc1nc2ccccc2c(=O)n1-c1ccc(F)cc1F	?	13µM*	?	-6%	-3%
COc1cc(OC)nc(NC(=O)COC(=O)c2cccc(Cl)c2)n1	2%	9%	8%	34%	0%
CN(C)/C=N/C(=S)Nc1ccccc1Cl	-2%	-2%	0%	6.3µM*	8%[10 µM]
SMILES	SW480 rerep	MCF10A rereplic	ELG1 repair inh	RORgamma inh	VP16 counter
N#Cc1c(-c2ccncc2)c2c([nH]c1=O)-c1ccccc1OC2	nt	nt	5%	-16%	0%
Cc1nnc(SCC(=O)NCCC2=CCCCC2)[nH]c1=O	5%	0%	?	nt	nt
COc1ccc(C(=O)CCS(=O)(=O)c2ccc(C)cc2)cc1	?	?	3%	5.6µM*	10µM*
N=C1SCC(=O)N1c1ncc(Cc2ccc(F)cc2)s1	12%	?	?	0.32µM*	0.2µM*
CCn1c(=O)n(CC)c2cc(N3CCCC3)c(NC(=O)c3cc(Cl)ccc3OC)cc21	?	?	18µM*	?	-10%
Cc1cc2nc3c(=O)[nH]c(=O)nc-3n(C)c2cc1C=O	nt	nt	nt	10µM*	2%
CCN(Cc1ccccc1)S(=O)(=O)c1ccc(OC)cc1	-11%	1%	?	122%	-28%
CN1/C(=C\C=N\NC(=O)c2cccnc2)C(C)(C)c2ccccc21	-1%	4%	?	0.5µM*	0.89µM*

Screens (PubChem BioAssay)
